Results: PubChem BioAssay AID2275 (Broad Institute, 2010)
Screen size: about 30,000 compounds; about 190 (0.63%) were called active. The sample as a whole holds a higher share of actives than the screen did. A number with no mark means an inactive call. Cut-off read from the data, not from the text of the source: active = viability loss activity score above about 50%; inconclusive = no clear call, values can overlap the other calls; inactive = below about 35%.

Assay: BJeLR cell viability loss, primary screen, luminescence, CellTiterGlo ATP (AID 2275);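 note: higher score means fewer live cells and less ATP luminescence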
Conditions: BJeLR fibroblasts viability, 48 h, stronger effect = higher value, HRASV12, hTERT and SV40 LT/ST transformed, concentration not given here

Row | Compound | viability loss activity score
1 | COc1ccc(/C=C2\SC(=O)N(c3ccc(C)cc3)C2=O)cc1 | -2.92%
2 | Cc1cc(C(C)(C)C)cc(S(=O)(=O)Nc2ccc(C(=O)N3CCC(C)CC3)cc2)c1C | -6.82%
3 | COCCn1cc(C(=O)NC2CCCCCC2)c2c3ccccc3n(C)c2c1=O | 2.88%
4 | CCc1c(C)c(C#N)c2nc3ccccc3n2c1-n1ccnc1 | 1.77%
5 | CC1=C(C(=O)Nc2ccccc2Br)C2(CCCCC2)OC1=O | -3.85%
6 | CC(=O)Nc1ccc(Nc2c3c4c(cccc4[nH]c2=O)C(=O)c2ccccc2-3)cc1 | 59.2% (active)
7 | Cc1ccc(NC2CCCCC2NS(=O)(=O)c2ccccc2)cc1 (stereo not drawn) | 8.06%
8 | CCN(C(=O)c1coc(=O)c2ccccc12)c1cccc(C(F)(F)F)c1 | 0.65%
9 | CC(C)NC(=O)N(C)C[C@H]1Oc2ccc(NC(=O)CCCCCC(=O)Nc3ccccc3N)cc2C(=O)N([C@@H](C)CO)C[C@@H]1C | -2.79%
10 | C/C=C(/C)C(=O)O[C@H]1CC(C)(C)C[C@H]2C3=CCC4[C@@]5(C)CC[C@H](O[C@@H]6O[C@H](C(=O)O)[C@@H](O[C@@H]7O[C@H](CO)[C@H](O)[C@H](O)[C@H]7O[C@@H]7O[C@H](CO)[C@@H](O)[C@H](O)[C@H]7O)[C@H](O)[C@H]6O[C@@H]6O[C@@H](C)[C@H](O)[C@@H](O)[C@H]6O)C(C)(C)C5CC[C@@]4(C)[C@]3(C)[C@@H](O)[C@@H](O)[C@@]12CO (stereo partly drawn) | 104% (active)
11 | CCc1ccc(NC(=O)NC(C)(C)C)cc1 | -4.47%
12 | CC(C)N(Cc1nc(-c2ccccc2)no1)C(=O)CCc1ccccc1 | -7.42%
13 | CC(C)(C)c1ccc(/C=C/C(=O)NCCCn2ccnc2)cc1 | 0.598%
14 | Cc1ccccc1OC1C(=O)N(CCc2ccc(F)cc2)C1c1ccc2c(c1)OCO2 (stereo not drawn) | 0.258%
15 | CCN(CC)C(=O)Cn1cc(SCc2ccccc2)c2ccccc21 | -2.18%
16 | CC(C)n1c(SCC(=O)O)nc2cc(Cl)ccc21 | 2.11%
17 | CC(C)NC(=O)Cn1c2ccccc2c2cn[nH]c(=O)c21 | -1.32%
18 | Cc1cc(Nc2ccc(Cl)cc2)c2ccccc2n1 | 12.6%
19 | COc1ccc(NC(=S)N2CCCC(c3ccccc3)=N2)cc1 | -2.21%
20 | O=C1/C(=C/c2cccc(Br)c2)SC(=S)N1CC(=O)N1CCCc2ccccc21 | -6.26%
21 | Oc1ccc(CN2CCCC2)c2cccnc12 | -4.68%
22 | COC(=O)C1=C(C)NC2=C(C(=O)c3ccccc32)C1c1ccc(OC)cc1 (stereo not drawn) | -2.35%
23 | Cc1ccc(S(=O)(=O)Nc2ccc3c(c2)C(=O)N([C@H](C)CO)C[C@H](C)[C@H](CN(C)S(C)(=O)=O)O3)cc1 | 0.992%
